Records with an inconclusive call do not appear. Where a call stands in place of a potency, no number is given. Active and inactive are the calls of the source. Calls follow the shape of the dose curve; as a rule, active = well fitted inhibition curve with a large enough effect; inconclusive = small, poorly fitted or top-dose-only effect; inactive = no such curve, though single readings can be large or run the other way.
Experiment: NS1 protein of Zika virus - qHTS assay to identify small molecule inhibitors in human HEK 293 cells (AID 1347053); also: nearly all actives have a fitted effect of over 55% in size
Details: HEK293 ZIKV MR766 infection, NS1 TR-FRET, 24 h; series mostly up to 46.1 µM
Method in brief: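 Inhibition of NS1 expression was scored in HEK 293 cells given compound 1 h ahead of MR766 virus (MOI = 0.5). Following 24 h at 37 C, two anti-NS1 antibodies generated a TR-FRET signal, scaled between uninfected and infected controls.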

**Q.** Which Potency does the source give for `COC(=O)C1=C(C)NC(COC(N)=O)=C(C(=O)OC(C)C)C1c1cccc(Cl)c1Cl` (centres undefined) here?
**A.** inactive

**Q.** Which Potency does the source give for `COC(=O)c1cc(S(N)(=O)=O)ccc1OC` here?
**A.** inactive

**Q.** With `CCN(CC)C(=O)C1CN2CCc3cc(OC)c(OC)cc3C2CC1OC(C)=O` (centres undefined) as the compound, how does the Potency read?
**A.** inactive

**Q.** For `CCCCC(CC)CNC(=O)CC(C)OC(=O)CCC(=O)O` (centres undefined), which Potency is on record?
**A.** inactive

**Q.** Which Potency does the source give for `C[C@@H](C1=C(CCN(C)C)Cc2ccccc21)c1ccccn1` here?
**A.** inactive

**Q.** For `CN1Cc2cc(C(=O)N3CCC(C4CCNCC4)CC3)ccc2N[C@@H](CC(=O)O)C1=O`, which Potency is on record?
**A.** inactive

**Q.** With `CC(=O)N(CC(=O)N(C)C)c1ccccc1` as the compound, how does the Potency read?
**A.** inactive

**Q.** With `COC(=O)c1cc(Cl)c(NC(C)=O)cc1OC` as the compound, how does the Potency read?
**A.** inactive

**Q.** For `CC(NC(CCc1ccccc1)C(=O)O)C(=O)N1C(=O)N(C)CC1C(=O)O` (centres undefined), which Potency is on record?
**A.** inactive

**Q.** For `O=C1Nc2cc(Cl)ccc2Oc2ccccc21`, which Potency is on record?
**A.** inactive

**Q.** With `N=C(N)c1ccc(OCCCOc2ccc(C(=N)N)cc2)cc1` as the compound, how does the Potency read?
**A.** inactive

**Q.** With `CCCCCCn1c(=O)c2c(ncn2C)n(C)c1=O` as the compound, how does the Potency read?
**A.** inactive

**Q.** With `CCCC(=O)Nc1ccc(O)c(C(C)=O)c1` as the compound, how does the Potency read?
**A.** inactive

**Q.** With `CNC(=O)c1c(I)c(NC(C)=O)c(I)c(C(=O)O)c1I` as the compound, how does the Potency read?
**A.** inactive

**Q.** For `Cc1ccc(/C=N/n2c(-c3ccccc3)csc2=S)cc1`, which Potency is on record?
**A.** inactive

**Q.** For `C/C(=C(/OCCOc1ccc(Cl)cc1)c1ccc(Cl)cc1Cl)n1ccnc1`, which Potency is on record?
**A.** inactive

**Q.** For `CC(C)C[C@@H]1[C@H](c2ccccc2)OC(=O)N1CCCN1CCCCCC1`, which Potency is on record?
**A.** inactive

**Q.** With `CO/N=C(\C(=O)O)c1csc(NC(=O)CCl)n1` as the compound, how does the Potency read?
**A.** inactive

**Q.** Which Potency does the source give for `CO/N=C(/C(=O)N[C@@H]1C(=O)N2C(C(=O)[O-])=C(C[n+]3ccn4ncccc43)CS[C@H]12)c1nsc(N)n1` here?
**A.** inactive
